# Inconclusive results are not listed. Values without a mark were called inactive. The call rests on the fitted dose curve; in most records, active means well fitted cell-killing curve with a large enough effect in the repeat runs; inconclusive means weak or mixed curves, or effect the other way; inactive means no such curve, though single readings can be large or run the other way.
# Test: qHTS assay to identify small molecule antagonists of the peroxisome proliferator-activated receptor gamma (PPARg) signaling pathway - cell viability counter screen (AID 743194); further: nearly all actives have a fitted effect of over 55% in size
# Settings: PPARg-bla HEK293H viability, CellTiter-Glo luminescence, 17 h, co-treated with 50 nM rosiglitazone; series mostly up to 62.6 µM; activity change, negative = cytotoxicity: at the top concentration
# From the text: U.S. Tox21 Program National Center for Advancing Translational Sciences [NCATS] NIH Chemical Genomics Center [NCGC] U.S. Environmental Protection Agency [EPA] National Institutes of Environmental Health Sciences [NIEHS] National Toxicology Program [NTP] U.S. Food and Drug Administration [FDA] Tox21 Assay Overview: The peroxisome proliferator-activated receptors (PPARs) are lipid-activated transcription factors of the nuclear receptor superfamily with three distinct subtypes namely PPAR alpha, PPAR delta (also called PPAR beta) and PPAR gamma (PPARg). All these subtypes heterodimerize with Retinoid X receptor (RXR) and these heterodimers regulate transcription of various genes. PPAR-gamma receptor (glitazone receptor) is involved in the regulation of glucose and lipid metabolism. To identify the compounds that activate PPAR-gamma signaling, GeneBLAzer PPAR gamma UAS-bla HEK293H cell line (Invitrogen, Carlsbad, CA, USA) containing a beta-lactamase reporter gene under the control of an Upstream Activator Sequence (UAS) was used to screen the Tox21 compound library. The cytotoxicity of the Tox21 compound library against the PPARg-bla cell line was tested in parallel by measuring the cell viability using CellTiter-Glo assay in the same wells.
# Tox21 Assay Protocol Summary: PPARg-bla cells were dispensed at 3000 cells/5uL/well in 1536-well black wall/clear bottom plates using a Multidrop Combi (Thermo Fisher Scientific, Waltham, MA) dispenser. After the assay plates were incubated at 37 C and 5% CO2 for 5 h, 23 nL of compounds dissolved in DMSO, positive controls or DMSO only was transferred to the assay plate by a Pintool station (Kalypsys, San Diego, CA), followed by addition of 1ul Rosiglitazone (50 nM, final concentration in the wells). The assay plates were incubated at 37 C for 17 h, and then 1 uL of LiveBLAzerTM B/G FRET substrate was added using a Bioraptr Flying Reagent Dispenser (FRD) workstation (Beckman Coulter, Indianapolis, IN, USA). The assay plates were incubated at room temperature for 1 h and fluorescence intensity was measured by an Envision plate reader (PerkinElmer, Shelton, CT). For cell viability readout that measures cytotoxicity, 4 ul/well of CellTiter-Glo reagent was added into the assay plates using a Flying Reagent Dispenser. After 30 min incubation at room temperature, the luminescence intensity in the plates was measured using a ViewLux plate reader (PerkinElmer).
# On the % scale 0 is the no-effect control and ±100 the full control effect.
row,SMILES,"activity change, negative = cytotoxicity"
1,C[C@@H]1CCC[C@H](C)N1CCCC(O)(c1ccccc1)c1ccccn1 (stereo not given in full),2.74%
2,Cc1ccc(S(=O)(=O)NC(=O)NN2CC3CCCC3C2)cc1 (stereo not given),19.5%
3,CCCCCCCCCCCCCC(=O)OCC,-34.4%
4,CCN1CCN(C(=O)N[C@@H](C(=O)N[C@@H]2C(=O)N3[C@@H]2SC(C)(C)[C@H]3C(=O)O)c2ccccc2)C(=O)C1=O,-16.4%
5,CC1(C)CC(N)CC(C)(C)N1,2.3%
6,CCNC(=O)C(C)OC(=O)Nc1ccccc1 (stereo not given),-5.98%
7,CCCC(C)C(O)CC (stereo not given),18.6%
8,CCCCCCCCC1CO1 (stereo not given),-5.72% [at 81.1 µM]
9,CC(=O)Nc1ccc(OCCOCCOc2ccc(NC(C)=O)cc2)cc1,0.0327%
10,CCCCCCCCOCCC#N,4.54%
11,CN(C)c1cc(NC(=O)CNC(C)(C)C)c(O)c2c1C[C@H]1C[C@H]3[C@H](N(C)C)C(=O)C(C(N)=O)=C(O)[C@@]3(O)C(=O)C1=C2O,-5.37%
12,CCCCCCCCCCCCCCBr,10.8% [at 81.1 µM]
13,COC(=O)c1ccc(C(=O)O)cc1,-2.3%
14,COC(=O)/C=C(\C)CCC=C(C)C,0.56%
15,C=C(C)C(=O)OCCOC1CC2CC1C1C=CCC21 (stereo not given),7.04% [at 81.1 µM]
16,CCC(C)(C)C,15.3% [at 81.1 µM]
17,C=CCON/C(CCC)=C1\C(=O)CC(C)(C)C(C(=O)OC)=C1O,-16%
18,N=C(N)N,2.46%
19,CC(=O)c1ccc(O)c(C(N)=O)c1,-0.527%
20,CCCCC(CC)COC(=O)CC#N (stereo not given),14.7%

row,SMILES,"activity change, negative = cytotoxicity"
1,CCCCCCCOC(C)=O,2.55%
2,Nc1nc(Cl)cc(Cl)n1,3.45%
3,CCCC(=O)C(CC)Sc1ccoc1C (stereo not given),8.22%
4,O=C1c2ccccc2C(=O)N1CO,-1.16% [at 81.1 µM]
5,COc1ccccc1N1CCN(CC(O)COc2cc(OC)c(OC)c(OC)c2)CC1 (stereo not given),7.02%
6,CC(=O)SC[C@@H](C)C(=O)N1CCC[C@H]1C(=O)N[C@@H](Cc1ccccc1)C(=O)O,-4.63%
7,COC(C)(C)CC(C)=O,30.6%
8,Cc1ccc(O)c([N+](=O)[O-])c1,3.1% [at 81.1 µM]
9,C/C(Cl)=C/CCl,-5.32% [at 81.1 µM]
10,Cc1nnc(C(=O)NC(C)(C)c2nc(C(=O)NCc3ccc(F)cc3)c(O)c(=O)n2C)o1,4.03%
11,CC(C)c1cc(C(C)C)cc(C(C)C)c1,-25.8%
12,Cc1ccc(OC(=O)CC(C)C)cc1,-1.37%
13,CCOC(=O)COc1ccc2c(C)c(CCN(CC)CC)c(=O)oc2c1Cl,3.33%
14,C=CCCCCCCCCOC(C)=O,2.4%
15,Cc1cc(C)c(N)c(Cl)c1,-0.642%
16,CC(C)(C)c1ccc(C(=O)CCCCl)cc1,14.3%
17,CCCCS,-4.55% [at 81.1 µM]
18,CCCCCCCCCCCBr,-9.99%
19,CC(C)(Sc1cc(C(C)(C)C)c(O)c(C(C)(C)C)c1)Sc1cc(C(C)(C)C)c(O)c(C(C)(C)C)c1,-0.186%
20,CCN1CCN(C(=O)N[C@@H](C(=O)N[C@@H]2C(=O)N3C(C(=O)O)=C(CSc4nnnn4C)CS[C@H]23)c2ccc(O)cc2)C(=O)C1=O,-1.78%

# From PubChem BioAssay (Tox21)
